Rab9 promoter act – qHTS Assay for Rab9 Promoter Activators | Huh7 Rab9 promoter-luciferase reporter, luminescence, 24 h | Potency, µM (doses to about 9.22 µM), for inactives: top-dose activation, negative = inhibition, hits mostly activators | 320,000 compounds, 2.8% hits | AID 485297, 2010; further: % of control where 0% means no effect; nearly all actives have a fitted effect of over 60% in size
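Stable Rab9-luc Huh7, 1500 cells/well, 2 h settle; cmpd in DMSO, 24 h, 37 °C/5% CO2; luciferase reagent 10 min RT; luminescence.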
SMN2 splice enh – qHTS Assay for Enhancers of SMN2 Splice Variant Expression | Potency, µM (doses to about 46.1 µM), for the others: top-dose activity change, positive = activation, actives largely listed as activators | HEK293 SMN2-luciferase splicing reporter, luminescence, 30-36 h | 210,000 compounds, 2.8% hits; further: % of control where 0% means no effect; nearly all actives have a fitted effect of over 55% in size
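HEK293 cells carry an SMN2 minigene-luciferase reporter in which exon 7 inclusion puts luciferase in frame. Cells were seeded at 2000 cells/well, attached for 10-12 hours, then exposed to compounds for 30-36 hours at 37C before ONE-Glo luminescence.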
ELG1 DNA repair – qHTS screen for small molecules that inhibit ELG1-dependent DNA repair in human embryonic kidney (HEK293T) cells expressing luciferase-tagged ELG1. 330,000 compounds, 2.3% hits. HEK293T ELG1-luciferase reporter, luminescence, 16 h; DNA damage induced by 5-fluorouridine. Potency, µM (titrated, usually from 46.1 µM), for inactives: at the highest dose activity change, negative = inhibition, usual class: inhibitors; further: on the % scale 0 is the no-effect control and ±100 the full control effect; nearly all actives have a fitted effect of over 55% in size
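In this reporter screen, reduction of luminescence relative to DMSO vehicle indicated activity. Compounds and 5-fluorouridine were added together to 2,000 cells per well, incubated for 16 hr at 37 °C, then developed with ONE-Glo.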
NPC1 prom act – qHTS Assay for NPC1 Promoter Activators | Huh7 NPC1 promoter luciferase reporter, 24 h | Potency, µM (top dose mostly 9.22 µM), inactives show at the top dose activation, hits mostly activators | 320,000 compounds, 2.4% hits; further: % of control where 0% means no effect; nearly all actives have a fitted effect of over 60% in size
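Quantitative HTS used a cell-based reporter: Huh7 cells stably bearing the NPC1 promoter upstream of luciferase were treated with compounds for 24 h, and promoter activation was read as luminescence.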
ELG1 genotoxic – qHTS screen for small molecules that induce genotoxicity in human embryonic kidney (HEK293T) cells expressing luciferase-tagged ELG1. HEK293T ELG1-luciferase reporter, luminescence, 16 h. Potency, µM (series often up to 46 µM), without a hit: top-dose activity change, positive = activation, usual class: activators. 330,000 compounds, 1.3% hits. AID 504466, 2011; further: % of control where 0% means no effect; nearly all actives have a fitted effect of over 60% in size
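Quantitative HTS format in 1536-well plates. HEK293T ELG1-luciferase reporter cells receive test compound and are incubated 16 hr at 37 °C, 5% CO2; ONE-Glo added, 30 min room temperature, then luminescence read.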
FLuc counter – qHTS profiling assay for firefly luciferase inhibitor/activator using purifed enzyme and Km concentrations of substrates (counterscreen for miR-21 project); Luciferin 4-monooxygenase (Photinus pyralis), P08659; purified FLuc, Km substrates, luminescence inhibition; Potency, µM (doses to about 57.5 µM), inactives show top-dose activity change, negative = inhibition, most hits filed as inhibitors; 360,000 compounds, 6.9% hits;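 further: plate controls were vehicle for no effect and reference inhibitor for full effect; nearly all actives have a fitted effect of over 55% in size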
Target sequence (P08659 whole entry, looked up): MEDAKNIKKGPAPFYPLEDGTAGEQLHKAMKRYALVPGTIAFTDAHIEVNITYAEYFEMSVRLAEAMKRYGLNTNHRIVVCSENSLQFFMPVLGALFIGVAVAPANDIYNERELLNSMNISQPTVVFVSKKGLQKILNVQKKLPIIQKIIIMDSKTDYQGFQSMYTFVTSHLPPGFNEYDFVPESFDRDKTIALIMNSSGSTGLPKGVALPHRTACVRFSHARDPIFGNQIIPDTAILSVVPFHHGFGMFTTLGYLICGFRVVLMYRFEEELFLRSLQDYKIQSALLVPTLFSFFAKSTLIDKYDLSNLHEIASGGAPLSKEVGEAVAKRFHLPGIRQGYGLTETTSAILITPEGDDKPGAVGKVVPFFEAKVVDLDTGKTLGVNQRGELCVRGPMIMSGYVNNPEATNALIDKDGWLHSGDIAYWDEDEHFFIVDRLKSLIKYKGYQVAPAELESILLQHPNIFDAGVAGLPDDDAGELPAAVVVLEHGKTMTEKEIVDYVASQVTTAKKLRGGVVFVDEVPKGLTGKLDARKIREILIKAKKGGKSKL
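Biochemical qHTS of compounds, final roughly 60 µM downward over six points, against 10 nM purified firefly luciferase using Km concentrations of substrates (10 uM D-luciferin, 10 uM ATP) in Tris acetate pH 7.5 buffer; luminescence output.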
An asterisk follows results filed as active. This is a sample that favours compounds with a hit; in the whole collection about 9.4% have one here. The call rests on the fitted dose curve; in most records, active means well fitted curve in the direction sought with a large enough effect; inconclusive means small, poorly fitted or top-dose-only effect, or another doubt; inactive means no such curve, though single readings can be large; an effect the other way counts as inactive or inconclusive. Potency means the concentration at half of the fitted maximal effect.

Cc1ccc(-c2nc(CNC(=O)NC3CCCCC3)c(C)o2)cc1 was read as FLuc counter 0%.
For C=C(C)CNC(=S)Nc1nc2c(cc1C(=O)OCC)CCCC2 the results were Rab9 promoter act inconclusive, SMN2 splice enh 4.5µM*, ELG1 DNA repair inconclusive, NPC1 prom act inconclusive, ELG1 genotoxic inconclusive and FLuc counter 13µM*.
For COc1ccc(CCNC(=O)Cn2nnc(-c3ccc(N4CCOCC4)cc3)n2)cc1OC the results were Rab9 promoter act inconclusive, SMN2 splice enh inconclusive, ELG1 DNA repair inconclusive, NPC1 prom act 3%, ELG1 genotoxic 8% and FLuc counter 3µM*.
For N=C1S/C(=C\c2ccco2)C(=O)N1c1nccs1 the results were Rab9 promoter act inconclusive, SMN2 splice enh -36%, ELG1 DNA repair inconclusive, NPC1 prom act inconclusive, ELG1 genotoxic inconclusive and FLuc counter 11µM*.
Cc1cc2ccccc2n2c(SCC(=O)Nc3cccc(C(F)(F)F)c3)nnc12 was read as SMN2 splice enh 2% and FLuc counter -5%.
`COc1cc(C(=O)NCCOc2ccccc2C)c(Br)c(OC)c1OC` gave Rab9 promoter act 3%, SMN2 splice enh -6%, ELG1 DNA repair -30%, NPC1 prom act 1%, ELG1 genotoxic -1% and FLuc counter 4%.
`O=C(N/N=C/c1ccc(Br)cc1)c1ccc(Br)o1` gave Rab9 promoter act 3.2µM*, SMN2 splice enh 11µM*, ELG1 DNA repair inconclusive, NPC1 prom act inconclusive, ELG1 genotoxic inconclusive and FLuc counter 4.3µM*.
Screening O=C(CC1CCCC1)NCCS(=O)(=O)N1CCN(c2ccccc2F)CC1 returned Rab9 promoter act -8%, ELG1 DNA repair -21%, NPC1 prom act -3%, ELG1 genotoxic 1% and FLuc counter 1%.
`Cc1ccc(C(=O)Nc2ccc3ccccc3c2)cc1` gave Rab9 promoter act 0.22µM*, ELG1 DNA repair inconclusive, NPC1 prom act 0.1µM*, ELG1 genotoxic 0.29µM* and FLuc counter 0.076µM*.
`O=C(Nc1ccccn1)c1ccc2ccccc2c1O` gave Rab9 promoter act 3.2µM*, ELG1 DNA repair inconclusive, NPC1 prom act 3.2µM*, ELG1 genotoxic 23% and FLuc counter 21µM*.
`COc1ccc(N2CCN(S(=O)(=O)c3cc(-c4cc(C)no4)ccc3C(C)C)CC2)cc1` gave Rab9 promoter act -7%, ELG1 DNA repair 7.3µM*, NPC1 prom act -12%, ELG1 genotoxic -9% and FLuc counter 4%.
For COc1cccc(CNC(=O)CCc2c(C)nc3c4c(C)cc(C)nc4nn3c2C)c1 the results were SMN2 splice enh -2% and FLuc counter -3%.
Screening CCOc1ccccc1NC(=O)C1CCCN(c2ncnc3onc(-c4ccc(F)cc4)c23)C1 (stereo not given) returned FLuc counter -8%.
For O=C(N/N=C/c1cccnc1)c1ccc2ccccc2c1O the results were Rab9 promoter act 27%, ELG1 DNA repair inconclusive, NPC1 prom act 13%, ELG1 genotoxic inconclusive and FLuc counter 5.4µM*.
O=C(CSc1nnc(-c2ccccc2Br)n1-c1ccccc1)c1ccc(F)cc1 was read as SMN2 splice enh -22% and FLuc counter -13%.
